A short description of experiment [1]: growth inhibition, single agents and combos, LFS_MB_1R, cell-based, cisplatin or BGB combos, synergistic combos for chromothripsis tumors (AID 1671452).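 Also: cells exposed for 96 hours before readout.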 The following applies: LFS_MB_1R medulloblastoma cells, stronger effect = higher value.
Experiment [2] in a line: growth inhibition, single agents and combos, CRL2098, cell-based, BGB or cisplatin IC20 combos, synergistic combos for chromothripsis tumors (AID 1671454).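 Also: cells exposed for 96 h before readout; 0% = vehicle DMSO and 100% = killing by high DMSO.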 The following applies: CRL2098 osteosarcoma cells, drug combinations, stronger effect = higher value.
Experiment [3] is described as follows: growth inhibition, single agents and combos, HD-MB03, cell-based, BGB or cisplatin IC20 combos, synergistic combos for chromothripsis tumors (AID 1671455; in the data active = inhibition above about 83%;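 also: 0% = vehicle DMSO and 100% = high DMSO as cytotoxic control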). The following applies: HD-MB03 medulloblastoma cells, stronger effect = higher value.
The nature of experiment [4]: growth inhibition, single agents and combos, UWB1.289, cell-based, BGB or cisplatin combos, synergistic combos for chromothripsis tumors (AID 1671456).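 Also: cells exposed to compound for four days; 0% = vehicle DMSO and 100% = killing by high DMSO.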 The following applies: UWB1.289 ovarian carcinoma cells, stronger effect = higher value.
The nature of experiment [5]: growth inhibition, single agents and combos, LFS_MB_2R, cell-based, cisplatin combos, synergistic combos for chromothripsis tumors (AID 1671457).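 Also: cells exposed to compound for four days before readout.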 As to conditions: LFS_MB_2R medulloblastoma cells, stronger effect = higher value.
Experiment [6] can be described thus: growth inhibition, MDA-MB-436, cell-based, BGB or cisplatin combos, synergistic combos for chromothripsis tumors (AID 1671458; call rule not given here;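 also: cells exposed for 96 hours; 0% = vehicle DMSO and 100% = killing by high DMSO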). As to conditions: MDA-MB-436 breast carcinoma growth inhibition, drug combinations, stronger effect = higher value.
A short description of experiment [7]: UWB1.289_BRCA1 ovarian cancer growth, cell-based, BGB or cisplatin combinations (AID 1671459). The following applies: UWB1.289 BRCA1 ovarian carcinoma, drug combinations, stronger effect = higher value.
The nature of experiment [8]: drug combination toxicity in non-malignant astrocytes – cell-based, BGB or cisplatin IC20 combos, cytotoxicity control for chromothriptic childhood tumor combination screen (AID 1671460).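 Also: cells exposed to compounds for 96 hours before viability readout; 0% = vehicle and 100% = killing control.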 As to conditions: Human astrocytes, viability inhibition, drug combinations, at 0.5 µM, stronger effect = higher value.
The nature of experiment [9]: BT084 cell growth, single and combined drugs, ICGC_MB145, cisplatin and BGB IC40 combos (AID 1671461).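 Also: cells exposed to drugs for 96 hours; 0% = vehicle DMSO and 100% = high DMSO full killing control.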 As to conditions: BT084 medulloblastoma cells, drug combinations, stronger effect = higher value.
Experiment [10] is described as follows: RCMB18 cell growth, single agent and combined, cisplatin and BGB IC40 combos (AID 1671462).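 Also: cells exposed to compound for four days.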 As to conditions: RCMB18 medulloblastoma cells, stronger effect = higher value.
Experiment [11] in a line: CRL1545 cell growth, single agent and combined, cisplatin and BGB IC20 combos (AID 1671464).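 Also: cells exposed to compound for 96 hours before readout; 0% = vehicle DMSO and 100% = high DMSO killing control.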 The following applies: CRL1545 osteosarcoma cells, stronger effect = higher value.
The nature of experiment [12]: compounds altering circadian rhythm period length – cell-based, LOPAC library, luminescence reporter (AID 2774; call rule not given here;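 also: values are relative to mean of DMSO wells on each plate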). The following applies: circadian reporter cells, at 7 µM, actives lie on both sides.
Experiment [13] relates to Hepatitis C virus NS3 helicase. The experiment is described as follows: blockers of NS3h binding to ssDNA – biochemical, fluorescence polarization, LOPAC1280 library, primary screen (AID 687035; in the data active = inhibition above about 37%). As to conditions: Purified HCV NS3 helicase, Cy5-dT15 ssDNA binding fluorescence polarization; stronger effect = higher value; concentration not given here. (Polarisation of emitted light reports the rotation of a fluorescent probe.)

Experiment [14] can be described thus: compounds altering Cy5-DNA-NS3h complex signal – biochemical, LOPAC1280, artefact control for HCV NS3 helicase inhibitor project (AID 687037; call rule not given here). As to conditions: Cy5-DNA-NS3h complex fluorescence interference counterscreen. (In general: The purpose of a counterscreen is to sort out artefacts and off-target activity.)
Experiment [15] in a line: compounds altering viability of human ES cells (AID 493140; call rule not given here;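 also: cells exposed to compounds for four days before counting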). The following applies: human embryonic stem cell survival screen; stronger effect = higher value.
[16] abbreviates: measured here: combination with BGB IC40, at 0.05 µM.
Setting [17] is: measured here: combination with cisplatin, at 0.5 µM.
The mark [18] stands for this setting: measured here: combination with cisplatin, at 5 µM.
Where [19] appears, read: measured here: combination with BGB at IC20, at 0.5 µM.
Setting [20] is: measured here: combination with cisplatin at IC20, at 0.5 µM.
Where [21] appears, read: measured here: combo with BGB at IC20, at 0.5 µM.
Setting [22] is: measured here: combo with cisplatin at IC20, at 0.5 µM.
[23] abbreviates: measured here: inhibition with BGB combination, at 0.05 µM.
The mark [24] stands for this setting: measured here: inhibition with cisplatin combination, at 0.05 µM.
Setting [25] is: measured here: BGB combination, at 0.5 µM.
Where [26] appears, read: measured here: BGB combination, at 5 µM.
Where [27] appears, read: measured here: cisplatin combination, at 0.5 µM.
Setting [28] is: measured here: cisplatin combination, at 5 µM.
The mark [29] stands for this setting: BGB combination, concentration series, at 5 µM.
The mark [30] stands for this setting: cisplatin combination, concentration series, at 5 µM.
Setting [31] is: measured here: combo with BGB IC20.
Setting [32] is: measured here: combo with cisplatin IC20.
Where [33] appears, read: cisplatin combination, at 0.5 µM.
[34] abbreviates: measured here: BGB IC40 combination 0.05 uM, at 0.05 µM.
Setting [35] is: measured here: BGB IC40 combination, at 0.05 µM.
The mark [36] stands for this setting: measured here: with BGB IC20 combination, at 0.5 µM.
[37] abbreviates: measured here: with cisplatin IC20 combination, at 0.5 µM.

Each structure is given as a SMILES string. Calls of active or inactive are those of the source. Rule as the data show it, unless noted: active = inhibition above about 80%; inactive = the rest.

The term inhibition denotes the relative decrease from the control value, in per cent. In the case of `O=c1[nH]cnc2ccccc12`, the inhibition in experiment [1] (at 0.5 µM) was -18.8% (inactive); in experiment [1] (setting [16]), -25.1%; in [1] (setting [17]), -17.4%; in [1] (setting [18]) it was -38.3%; in [2] (at 0.5 µM), -61.6% (inactive); in experiment [2] (setting [19]), -35.5%. Further, the inhibition in experiment [2] (setting [20]) is -103%; in experiment [3] (at 0.5 µM), 4.79% (inactive); in experiment [3] (setting [21]), 10.7%; in experiment [3] (setting [22]) it was 11.6%; in experiment [4] (at 0.5 µM) it was 2.5% (inactive); in experiment [4] (setting [23]) it was -5.21%. Further, the inhibition was -17.2% in experiment [4] (setting [24]); -8.8% (inactive) in experiment [5] (at 0.5 µM); -21.4% in experiment [5] (setting [17]); -15.8% in experiment [5] (setting [18]); -5.02% (inactive) in experiment [6] (at 0.5 µM); -15% in experiment [6] (setting [25]). Further, the inhibition in experiment [6] (setting [26]) is -20.2%; in experiment [6] (setting [27]), -1.15%; in [6] (setting [28]), -18.2%; in experiment [7] (setting [29]), 11.1%; in [7] (at 0.5 µM) it was 0.09% (inactive); in [7] (setting [30]) it was -4.56%. In addition, the inhibition is 12.5% (inactive) in experiment [8]; -1.33% in experiment [8] (setting [31]); 21.8% in experiment [8] (setting [32]); -14% (inactive) in [9] (at 0.5 µM); -49.4% in experiment [9] (setting [33]); -11.8% in [9] (cisplatin combination, at 5 µM). Also, the inhibition in [9] (setting [34]) was -51.7%; in [9] (single agent, at 5 µM) it was 12.2%; in experiment [10] (at 0.5 µM), -16.1% (inactive); in experiment [10] (cisplatin combo, at 5 µM) it was -26.7%; in experiment [10] (setting [35]), -1.26%; in experiment [10] (setting [17]), -25.5%. In addition, the inhibition in experiment [10] (single agent, at 5 µM) is -13.2%; in experiment [11] (at 0.5 µM) it was 0.67% (inactive); in [11] (setting [36]), -3.84%; in [11] (setting [37]), 1.34%; in experiment [11] (single agent, at 0.05 µM), -24.3%; in [11] (single agent, at 5 µM), -5.49%.

On to `O=c1cc(N2CCOCC2)oc2c1ccc1ccccc12`, for which the inhibition in experiment [1] (at 0.5 µM) was -3.28% (inactive); in [1] (setting [16]), -8.81%; in [1] (setting [17]) it was -5.09%; in experiment [1] (setting [18]), 16.4%; in experiment [2] (at 0.5 µM), -13.1% (inactive); in experiment [2] (setting [19]), -40.8%. Also, the inhibition is 19.4% in [2] (setting [20]); 3.57% (inactive) in [3] (at 0.5 µM); 4.4% in experiment [3] (setting [21]); -1.01% in experiment [3] (setting [22]); -1.52% (inactive) in experiment [4] (at 0.5 µM); 2.55% in experiment [4] (setting [23]). Further, the inhibition in experiment [4] (setting [24]) was -7.12%; in experiment [5] (at 0.5 µM) it was 0.24% (inactive); in [5] (setting [17]), 7.58%; in experiment [5] (setting [18]), 0.815%; in experiment [6] (at 0.5 µM), 2.45% (inactive); in experiment [6] (setting [25]) it was 5.3%. The inhibition in experiment [6] (setting [26]) was -21.1%; in [6] (setting [27]) it was -2.44%; in experiment [6] (setting [28]) it was -6.05%; in [7] (setting [29]) it was -2.5%; in experiment [7] (at 0.5 µM), -1.77% (inactive); in experiment [7] (setting [30]), 4.97%. The inhibition in experiment [8] is 1.74% (inactive); in experiment [8] (setting [31]), -0.854%; in experiment [8] (setting [32]), 0.235%; in experiment [9] (at 0.5 µM) it was -4.41% (inactive); in [9] (setting [33]), -0.482%; in [9] (cisplatin combination, at 5 µM) it was -111%. Besides, the inhibition was -19.7% in experiment [9] (setting [34]); 2.3% in experiment [9] (single agent, at 5 µM); -17.7% (inactive) in experiment [10] (at 0.5 µM); 21.8% in [10] (cisplatin combo, at 5 µM); -2.3% in experiment [10] (setting [35]); -18.7% in experiment [10] (setting [17]). Also, the inhibition in [10] (single agent, at 5 µM) is 1.08%; in [11] (at 0.5 µM), 11.6% (inactive); in experiment [11] (setting [36]) it was -23.5%; in [11] (setting [37]), 28%; in [11] (single agent, at 0.05 µM), -4.12%; in [11] (single agent, at 5 µM), -7.26%.

Regarding `CC(C)C1C2CCC(C2)C1N` (configuration not stated), the period change in experiment [12] was -0.025 h (inactive).

Regarding `NS(=O)(=O)c1cccc2c1c([N+](=O)[O-])cc1nc(O)c(O)nc12`, in experiment [12], the period change was 0.35 h (inactive). For the same compound, the inhibition in [13] was -6% (inactive). For the same compound, the fluorescence ratio (interference) in [14] was 1 (inactive).

For `FC(F)(F)c1cc(CO[C@H]2CCCN[C@H]2c2ccccc2)cc(C(F)(F)F)c1`, in experiment [12], the period change was 0 h (inactive).

In the case of `Cc1nc2sccn2c(=O)c1CCN1CCC(=C(c2ccccc2)c2ccc(F)cc2)CC1`, the period change in experiment [12] is -0.05 h (inactive). Also, in experiment [13], the inhibition is -1% (inactive). Moreover, in [14], the fluorescence ratio (interference) was 1 (inactive).

As for `C=CC(=O)c1ccc2ccccc2c1`, the survival in experiment [15] was 46.4 (inactive).

Consider `COc1cc2c(cc1C(F)(F)F)N(C(=O)Nc1cc(F)cc(-c3cccnc3)c1)CC2`, for which the period change in experiment [12] was 0.195 h (inactive).

As to `COc1ccc2[nH]c(I)c(CCNC(C)=O)c2c1`, the period change in [12] was -0.075 h (inactive).

For `N#C/C(=C\c1ccc(O)c(O)c1)C(N)=O`, in experiment [15], the survival was 73 (inactive).

In the case of `Cc1cccc(C)c1NC(=O)C[N+](C)(C)C`, the period change in experiment [12] was 0.05 h (inactive).

For the compound `COc1[nH]c2ccc(F)cc2c1C(=O)OCC1CCN(CCNS(C)(=O)=O)CC1`, in experiment [12], the period change was -0.015 h (inactive).

Turning to `Cc1c(CC(C)(C)C(=O)O)n(Cc2ccc(Cl)cc2)c2ccc(F)cc12`, the period change in [12] was -0.04 h (inactive).

With `C#CCN1C(C)=C(C(=O)OC)C(c2cccc([N+](=O)[O-])c2)C(C(=O)OCC)=C1C` (configuration not stated), the period change in experiment [12] is -0.025 h (inactive). In experiment [13], the inhibition was 1% (inactive). Moreover, the fluorescence ratio (interference) in [14] was 0.9 (inactive).

These data come from PubChem BioAssay.
